Common to all, as to format: functional
Test [1] concerns Plasmodium falciparum. As to the kind of experiment: GSK_TCMDC: Inhibition of Plasmodium falciparum 3D7 in whole red blood cells, using parasite LDH activity as an index of growth. Test compounds present at 2uM.
The test system of test [2] is Plasmodium falciparum. The test is described as follows: GSK_TCMDC: Inhibition of Plasmodium falciparum Dd2 in whole red blood cells, using parasite LDH activity as an index of growth. Test compounds present at 2uM.
The subject of another test is HepG2. The test is described as follows: GSK_TCMDC: Percent inhibition of human HepG2 cell line. Test compounds present at 10uM.

In general, Inhibition refers to the change of the read-out against control, counted positive when it falls. Read a low Inhibition as little suppression.

On to `COc1ccc(C(=O)Cn2nc(-c3ccc(Cl)cc3)ccc2=O)c(OC)c1`, for which the Inhibition was 93% in the test with Plasmodium falciparum [1], 70% in the test on Plasmodium falciparum [2] and 0% in the test with HepG2.
On the same counts, the results for `O=CO.Oc1ccccc1CNCc1ccc(-c2cnc(N3CCCC(c4ccccc4)C3)nc2)cc1` (stereo unspecified) are 99%, 84% and 6%.
On to `CC(C)NCC(O)COc1ccc(Cc2ccc(OCC(O)CNC(C)C)cc2)cc1.Cl` (stereo unspecified), for which the Inhibition in the test on Plasmodium falciparum [1] turned out to be 100%; in the test with Plasmodium falciparum [2] it was 18%; in the test on HepG2, 0%.
For `CN1CCc2cc(Br)c(O)cc2C1Cc1ccccc1Cl.Cl` (stereo unspecified), the Inhibition is recorded as 98% with Plasmodium falciparum [1], 88% in the test with Plasmodium falciparum [2] and 2% with HepG2.
The like results for `COc1ccc2nccc([C@@H](O)CN3CCC(NCCOc4ccc(F)cc4Cl)CC3)c2c1.O=C(O)C(=O)O` were, in that order, 99%, 85% and 1%.
On to `O=c1ccccn1CCCC1CCCCN1` (stereo unspecified), for which the Inhibition in the test on Plasmodium falciparum [1] was found to be 96%; in the test with Plasmodium falciparum [2], 0%; with HepG2, 0%.
As to `O=C(Nc1ccc(Cl)c(Cl)c1)Nc1ccc2c(c1)CCNCC2.O=C(O)C(F)(F)F`, the Inhibition worked out at 86% in the test with Plasmodium falciparum [1], 37% in the test on Plasmodium falciparum [2] and 13% with HepG2.
The like results for `CC(C)(C)N1CCC(N(Cc2ccc(-c3ccc(C(F)(F)F)cc3)cc2)C(=O)Cn2c(CCc3cccc(F)c3F)nc(=O)c3cccnc32)CC1.O=C(O)C(O)C(O)C(=O)O` were, in that order, 100%, 53% and 94%.
`CC(C)Cn1c(Sc2ccc(C#N)c([N+](=O)[O-])c2)nnc1-c1ccccc1`: the figures for the Inhibition in the test with Plasmodium falciparum [1], in the test with Plasmodium falciparum [2] and in the test with HepG2 were 83%, 12% and 17%, respectively.
Regarding `Br.N=C1c2ccccc2CN1CC(=O)c1ccc(Cl)c(Cl)c1`, the results for the Inhibition with Plasmodium falciparum [1], in the test on Plasmodium falciparum [2] and in the test on HepG2 were 98%, 16% and 1%, respectively.
The like results for `O=C(/C=C/c1ccc(Cl)c(Cl)c1)NCCCCCN1CCC(NC(=O)c2ccc([N+](=O)[O-])cc2)CC1` were, in that order, 100%, 6% and 36%.
On the same counts, the results for `COc1cc(-c2cc(-c3ccc(S(C)(=O)=O)cc3)cnc2N)ccc1O` are 97%, 97% and 37%.
With `COc1ccc(C2N=C(N)N=C(N)N2c2ccc(Cl)cc2)cc1OC.Cl` (stereo unspecified), the results for the Inhibition in the test on Plasmodium falciparum [1], in the test with Plasmodium falciparum [2] and in the test on HepG2 were 85%, 4% and 4%, respectively.
As to `Cc1nc2nc(N)nc(N)c2c(C)c1Cc1ccccc1.Cl`, the Inhibition in the test on Plasmodium falciparum [1] is listed as 95%; in the test on Plasmodium falciparum [2], 0%; with HepG2, 62%.
In the case of `Cc1cccc2nc(-c3ccc(-c4ccc(CN5CCC(CCN6CCCCC6)CC5)cc4)cc3)[nH]c12.O=C(O)C(F)(F)F`, the Inhibition with Plasmodium falciparum [1] was determined as 100%; with Plasmodium falciparum [2] it was 100%; in the test on HepG2 it was 99%.
On to `CC(C)c1ccc(S(=O)(=O)Nc2cccc(CCN3CCC(N4CCCCC4)CC3)c2)cc1`, for which the Inhibition worked out at 100% in the test with Plasmodium falciparum [1], 35% with Plasmodium falciparum [2] and 37% in the test with HepG2.
On the same counts, the results for `COc1cccc(C=NNc2cc(C)nc3c(OC)cccc23)c1` are 99%, 58% and 6%.
As for `Cc1cc(N2CCCC2)nc(Nc2ccc(NC(=O)c3ccccc3C)cc2)n1`, the values for the Inhibition in the test with Plasmodium falciparum [1], in the test on Plasmodium falciparum [2] and in the test with HepG2 were 100%, 40% and 22%, respectively.
Consider `CCN(CC)S(=O)(=O)c1ccc(Cl)c(C(=O)Nc2ccc3nc(C)sc3c2)c1`, for which the Inhibition came out at 96% in the test on Plasmodium falciparum [1], 94% in the test with Plasmodium falciparum [2] and 9% in the test with HepG2.
For `Cc1cccn2c(=O)c3cc(C(=O)NC(C)c4ccccc4)c(=N)n(CCc4ccccc4)c3nc12` (stereo unspecified), the Inhibition with Plasmodium falciparum [1] is 100%; in the test on Plasmodium falciparum [2], 82%; in the test on HepG2, 5%.
Consider `O=C(c1c(-c2[nH]c3ccccc3c2C(=O)C(F)(F)F)[nH]c2ccccc12)C(F)(F)F`, for which the figures for the Inhibition with Plasmodium falciparum [1], in the test on Plasmodium falciparum [2] and in the test with HepG2 were 97%, 99% and 18%, respectively.
As to `COc1cc(OCCCN(C)Cc2ccc(OC)c(OC)c2)ccc1NC(=O)c1cccc2c(O)c3cccc(F)c3nc12`, the Inhibition was determined as 94% in the test on Plasmodium falciparum [1], 62% in the test with Plasmodium falciparum [2] and 10% in the test on HepG2.
As for `COc1ccc(C2(CNCC(O)c3cccc([N+](=O)[O-])c3)CCCCC2)cc1OC.Cl` (stereo unspecified), the Inhibition was 95% with Plasmodium falciparum [1], 85% in the test with Plasmodium falciparum [2] and 0% in the test on HepG2.
For the compound `Cc1cc(N(CCCN(C)C)Cc2cc(F)cc(F)c2)nc(Nc2ccc(Cl)cc2)n1`, the Inhibition with Plasmodium falciparum [1] is 99%; in the test on Plasmodium falciparum [2], 97%; in the test with HepG2 it was 37%.
As for `CS(=O)(=O)O.FC(F)(F)COc1ccc(CCNCCCCNCCc2ccc(OCC(F)(F)F)c3ccccc23)c2ccccc12`, the Inhibition with Plasmodium falciparum [1] was determined as 99%; in the test with Plasmodium falciparum [2], 70%; with HepG2 it was 100%.
Take `NC1CCN(Cc2ccc(-c3cccc(-c4nc5cc(F)ccc5[nH]4)c3)cc2)C1.O=C(O)C(F)(F)F` (stereo unspecified): the Inhibition came out at 100% with Plasmodium falciparum [1], 16% with Plasmodium falciparum [2] and 47% in the test with HepG2.
As to `CNCc1ccc2nc(-c3coc(Cc4cc(Cl)ccc4OCC(C)C)n3)[nH]c2c1.Cl`, the results for the Inhibition in the test with Plasmodium falciparum [1], in the test with Plasmodium falciparum [2] and in the test with HepG2 were 100%, 95% and 34%, respectively.
As to `Cc1cc(Nc2cccc(C(F)(F)F)c2)nc2ccc(NC(=O)c3ccc(=O)[nH]c3)cc12`, the Inhibition is listed as 100% with Plasmodium falciparum [1], 60% with Plasmodium falciparum [2] and 21% in the test with HepG2.
Consider `O=C(O)C(F)(F)F.OCCN1CCN(Cc2ccc(-c3cccc(-c4nc5cc(F)ccc5[nH]4)c3)cc2)CC1`, for which the Inhibition in the test on Plasmodium falciparum [1] is 100%; in the test on Plasmodium falciparum [2], 61%; in the test on HepG2, 21%.
With `O=C(O)C(F)(F)F.O=c1ccc2ccc(F)c3c2n1CC3CN1CCC(NCc2ccc(-c3cccc(Cl)c3)nc2)CC1` (stereo unspecified), the results for the Inhibition in the test on Plasmodium falciparum [1], in the test on Plasmodium falciparum [2] and with HepG2 were 96%, 33% and 16%, respectively.
As for `COc1ccc(NC(=O)Nc2ccc(-c3ccccc3)cc2Cl)cc1N1CCN(C)CC1`, the Inhibition is 90% in the test with Plasmodium falciparum [1], 30% in the test with Plasmodium falciparum [2] and 40% with HepG2.
Take `O=C(Nc1ccc(Cn2ncc(N3CCCNCC3)c(Cl)c2=O)cc1)Nc1cc(Cl)cc(Cl)c1.O=C(O)C(F)(F)F`: the Inhibition with Plasmodium falciparum [1] is on record as 91%; in the test with Plasmodium falciparum [2], 17%; with HepG2, 3%.

The values are drawn from ChEMBL document CHEMBL1157539, “Thousands of chemical starting points for antimalarial lead identification” (Nature, 2010).
